# Assay results published in PubChem BioAssay (NCATS).
# Values joined by “and” are separate entries in the source; they are usually repeats but may differ in a detail not shown here. Equal entries are not always repeated. Results filed as inconclusive are left out. Where a call stands in place of a potency, no number is given. Some structures have more than one record in an assay (separate samples or runs), and their calls can disagree. A number with no mark means an inactive call. Active and inactive are the calls of the source. Unless noted, calls follow the shape of the full dose curve.
# Test: qHTS assay for small molecule activators of the nuclear factor-kappa B (NF-kB) signaling pathway (AID 651749; active = well fitted activation curve with a large enough effect in the signal ratio; the % refers to the signal ratio)
# Details: NF-kB-bla ME-180 cells, beta-lactamase FRET ratio, 16 h; activation: active compounds read high
# Outline: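 Screening used 2,000 ME-180 reporter cells per well exposed to pinned compound (23 nL) or DMSO; after 16 hr at 37C, beta-lactamase expression under NF-kB control was assessed through FRET.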
# Potency is read from the fitted curve at half-maximal effect.
SMILES,activation,Potency
Brc1ccccc1,1.07% and -1.27%,–
CCSC(=O)Cl,-1.04%,–
Cc1cccc([N+](=O)[O-])c1,-0.494% and -2.2%,–
Nc1c(Cl)c(Cl)nc(C(=O)O)c1Cl,-0.763% and -1.51% and -1.13%,–
CC(C)(C)OOC(C)(C)C,1.21%,–
C=C(C)C(=O)OCC1CO1 (centres undefined),0.768%,–
Cc1ccc([N+](=O)[O-])cc1C,0.21% and 0.188%,–
O=[N+]([O-])c1ccc(Cl)c(Cl)c1,-0.387%,–
Cc1ccc2ccccc2c1,-0.574%,–
Nc1ccccc1Cl,0.524%,–
[O-][Br+2]([O-])O,0.211% and 0.528%,–
Clc1nc(Cl)nc(Nc2ccccc2Cl)n1,0.657%,25.1 µM (active)
C=CC(N)=O,-0.549% and 0.0148% and 0.73%,–
CC(C)(c1ccccc1)c1ccc(O)cc1,-0.397% and -3.49%,–
CCN(CC)c1ccccc1,-0.976%,–
S=C=Nc1cccc2ccccc12,2.04%,–
N#CCCCl,-0.282% and -0.0737%,–
Cc1ccccc1N,0.244% and -0.381%,–
C=CCOC(C)=O,-0.256%,–
CCCC(=O)Cl,-0.622%,–
NC(=S)Nc1ccccc1,-0.0044% and -1.03% and -0.459%,–
O=C(Cl)/C=C/C(=O)Cl,2.63%,–
c1nc[nH]n1,0.14%,–
c1ccc2c(c1)CCCC2,-0.796%,–
CCCSC(=O)Cl,-0.498%,–
CC(O)CCl (centres undefined),1% and -0.134%,–

# Test: qHTS assay for small molecule disruptors of the mitochondrial membrane potential - 1 hr assay (AID 651754); also: nearly all actives have a fitted effect of over 35% in size
# Details: series mostly up to 92.2 µM
# Outline: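 HepG2, 2,000 cells/well, overnight attachment; cpd or DMSO 1 hr, 37C/5% CO2; Mito-MPS dye 30 min, 37C; fluorescence monomer (490/535) and aggregate (540/590).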
row,SMILES,Potency
1,Brc1ccccc1,inactive
2,CCOP(=S)(OCC)SCSC(C)(C)C,inactive
3,CCSC(=O)Cl,inactive
4,Cc1cccc([N+](=O)[O-])c1,inactive
5,Nc1c(Cl)c(Cl)nc(C(=O)O)c1Cl,inactive
6,CC(C)(C)OOC(C)(C)C,inactive
7,C=C(C)C(=O)OCC1CO1 (centres undefined),inactive
8,Cc1ccc([N+](=O)[O-])cc1C,inactive
9,O=[N+]([O-])c1ccc(Cl)c(Cl)c1,inactive
10,C=CC(=C)C,inactive
11,Cc1ccc2ccccc2c1,inactive
12,Nc1ccccc1Cl,inactive
13,Clc1ccc2ccccc2c1,inactive
14,[O-][Br+2]([O-])O,inactive
15,Clc1nc(Cl)nc(Nc2ccccc2Cl)n1,inactive
16,OCC1CO1 (centres undefined),inactive
17,C=CCOC(=O)c1ccccc1N,inactive
18,C=CC(N)=O,inactive
19,CC(C)(c1ccccc1)c1ccc(O)cc1,26.6 µM (active)

row,SMILES,Potency
1,CCN(CC)c1ccccc1,inactive
2,N#CCCCl,inactive
3,O=NN(CCO)CCO,inactive
4,Cc1ccccc1N,inactive
5,C=CCOC(C)=O,inactive
6,CCCC(=O)Cl,inactive
7,NC(=S)Nc1ccccc1,inactive
8,O=C(Cl)/C=C/C(=O)Cl,inactive
9,C=C(Cl)Cl,inactive
10,ClCBr,inactive
11,COc1ccc(C=O)cc1OC,inactive
12,C=CC(=O)OCC,inactive
13,c1nc[nH]n1,inactive
14,c1ccc2c(c1)CCCC2,inactive
15,CCCSC(=O)Cl,inactive
16,Clc1cccc(C(Cl)(Cl)Cl)n1,inactive
17,O=NN(c1ccccc1)c1ccccc1,inactive
18,C1CCC2CCCCC2C1 (centres undefined),inactive
19,CC(O)CCl (centres undefined),inactive

# Test: qHTS assay for small molecule disruptors of the mitochondrial membrane potential - 5 hr assay (AID 651755); also: nearly all actives have a fitted effect of over 40% in size
# Details: JC-1-type ratio dye; series mostly up to 92.2 µM
# Outline: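 HepG2 cells, attached overnight at 37C, were exposed to compound or DMSO for 5 hr at 37C, 5% CO2. Mito-MPS dye was then added for 30 min, and fluorescence read at 490/535 nm (monomers) and 540/590 nm (aggregates).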
row,SMILES,Potency
1,Brc1ccccc1,inactive
2,CCOP(=S)(OCC)SCSC(C)(C)C,inactive
3,CCSC(=O)Cl,inactive
4,Cc1cccc([N+](=O)[O-])c1,inactive
5,Nc1c(Cl)c(Cl)nc(C(=O)O)c1Cl,inactive
6,CC(C)(C)OOC(C)(C)C,inactive
7,C=C(C)C(=O)OCC1CO1 (centres undefined),inactive
8,Cc1ccc([N+](=O)[O-])cc1C,inactive
9,O=[N+]([O-])c1ccc(Cl)c(Cl)c1,inactive
10,C=CC(=C)C,inactive
11,Cc1ccc2ccccc2c1,inactive
12,Nc1ccccc1Cl,inactive
13,Clc1ccc2ccccc2c1,inactive
14,[O-][Br+2]([O-])O,inactive
15,Clc1nc(Cl)nc(Nc2ccccc2Cl)n1,inactive
16,OCC1CO1 (centres undefined),inactive
17,C=CCOC(=O)c1ccccc1N,inactive
18,C=CC(N)=O,inactive
19,CC(C)(c1ccccc1)c1ccc(O)cc1,33.5 µM (active)
20,CCN(CC)c1ccccc1,inactive

row,SMILES,Potency
1,S=C=Nc1cccc2ccccc12,inactive
2,N#CCCCl,inactive
3,O=NN(CCO)CCO,inactive
4,Cc1ccccc1N,inactive
5,C=CCOC(C)=O,inactive
6,CCCC(=O)Cl,inactive
7,NC(=S)Nc1ccccc1,inactive
8,O=C(Cl)/C=C/C(=O)Cl,inactive
9,C=C(Cl)Cl,inactive
10,ClCBr,inactive
11,COc1ccc(C=O)cc1OC,inactive
12,C=CC(=O)OCC,inactive
13,c1nc[nH]n1,inactive
14,c1ccc2c(c1)CCCC2,inactive
15,CCCSC(=O)Cl,inactive
16,Clc1cccc(C(Cl)(Cl)Cl)n1,inactive
17,O=NN(c1ccccc1)c1ccccc1,inactive
18,C1CCC2CCCCC2C1 (centres undefined),inactive
19,CC(O)CCl (centres undefined),inactive
